Screens from PubChem BioAssay.
PI5P4Ka inh – PI5P4K alpha (human) kinase inhibition | P48426 | PI5P4Kalpha enzyme, ADP-Glo luminescence, 60 min; hits give low values | max response, % | 330,000 compounds, 1.2% hits | AID 652105; active = max response of -50% or lower; inconclusive = between -30% and -50%; inactive = -30% or higher; note: value at the top dose of about 77 µM
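PI5P4Kalpha ADP-Glo assay; 5 microM ATP final; 60 min RT reaction; HEPES pH 7.4/EGTA/CHAPS, 5% DMSO; controls lacking substrate or enzyme; luminescent end-point.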
G9a block – G9a (human) methyltransferase inhibition | Q96KQ7 | G9a H3K9 monomethylation, AlphaScreen, 2 h | Potency, µM (series often up to 102 µM), most hits filed as inhibitors | 350,000 compounds, 8.8% hits | AID 504332; note: nearly all actives have a fitted effect of over 75% in size
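Enzyme 20 nM + cpd, 15 min RT; add b-H3K9 pep 500 nM / SAM 20 uM; 2 h RT; anti-H3K9me1 Ab 0.5 ug/mL + SA donor / anti-rabbit acceptor beads 20 ug/mL each, 10 min; AlphaScreen read.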
HP1b binding inh – inhibitors of HP1-beta chromodomain binding to methylated histone tails | P83916 | AlphaScreen HP1-beta / biotin-H3K9me3 peptide binding | Potency, µM (highest dose often 114 µM), hits mostly inhibitors | 390,000 compounds, 0.56% hits | AID 540317; note: nearly all actives have a fitted effect of over 70% in size
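HP1-beta protein (50 nM final) preincubated 30 min at room temperature with biotinylated H3(1-18)K9me3 peptide (50 nM) in PBS pH 7.4, 0.01% Tween-20, then compound added for 30 min. AlphaScreen streptavidin donor/nickel chelate acceptor beads (10 ug/mL final), 30 min dark, luminescence read.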
BAZ2B block – blocks human BAZ2B. Q9UIF8. AlphaScreen BAZ2B-H3K14Ac peptide displacement. Potency, µM (highest dose often 114 µM), hits mostly inhibitors. 360,000 compounds, 4.4% hits. AID 504333; note: nearly all actives have a fitted effect of over 60% in size
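Protein-peptide AlphaScreen: BAZ2B 50 nM, b-H3K14Ac 50 nM, 1x PBS pH 7.4 + 0.01% Tween-20. Preincubation 30 min RT; cpd 30 min RT (top 110 uM); beads 20 min RT, light-protected.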
JMJD2A Tudor – blocks the human JMJD2A Tudor domain | AlphaScreen JMJD2A-Tudor / H3K4me3 peptide binding | Potency, µM (top dose mostly 114 µM), actives largely listed as inhibitors | 390,000 compounds, 4.4% hits | AID 504339; note: nearly all actives have a fitted effect of over 50% in size
Target sequence (O75164 whole entry, looked up, the tested form may be a part): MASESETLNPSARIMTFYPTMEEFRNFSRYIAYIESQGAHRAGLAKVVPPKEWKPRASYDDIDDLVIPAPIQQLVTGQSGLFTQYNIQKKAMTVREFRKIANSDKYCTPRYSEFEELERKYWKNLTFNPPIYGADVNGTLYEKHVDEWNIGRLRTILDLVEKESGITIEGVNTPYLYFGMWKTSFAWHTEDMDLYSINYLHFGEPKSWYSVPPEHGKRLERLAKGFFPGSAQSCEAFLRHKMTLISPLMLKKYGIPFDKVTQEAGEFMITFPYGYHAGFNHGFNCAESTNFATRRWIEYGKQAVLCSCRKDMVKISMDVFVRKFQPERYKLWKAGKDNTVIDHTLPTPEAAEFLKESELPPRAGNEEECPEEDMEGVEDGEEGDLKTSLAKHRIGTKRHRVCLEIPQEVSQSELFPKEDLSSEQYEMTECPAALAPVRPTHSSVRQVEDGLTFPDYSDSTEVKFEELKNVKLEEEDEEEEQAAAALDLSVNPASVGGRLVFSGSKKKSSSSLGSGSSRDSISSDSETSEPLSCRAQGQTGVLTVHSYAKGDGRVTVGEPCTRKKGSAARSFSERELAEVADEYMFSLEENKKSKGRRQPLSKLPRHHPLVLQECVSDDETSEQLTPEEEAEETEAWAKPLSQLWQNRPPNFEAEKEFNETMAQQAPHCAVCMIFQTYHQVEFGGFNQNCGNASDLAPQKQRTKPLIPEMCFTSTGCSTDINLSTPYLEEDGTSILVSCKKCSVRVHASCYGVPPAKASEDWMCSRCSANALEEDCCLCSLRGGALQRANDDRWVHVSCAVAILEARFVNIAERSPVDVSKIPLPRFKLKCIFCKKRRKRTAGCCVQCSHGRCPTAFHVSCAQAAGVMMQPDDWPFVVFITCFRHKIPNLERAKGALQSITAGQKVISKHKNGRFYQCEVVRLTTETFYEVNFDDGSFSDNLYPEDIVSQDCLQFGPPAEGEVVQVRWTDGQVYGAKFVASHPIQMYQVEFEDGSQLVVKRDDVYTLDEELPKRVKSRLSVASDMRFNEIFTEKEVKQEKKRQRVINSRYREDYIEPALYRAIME
L3MBTL1 inh – L3MBTL1 (human) inhibition | Q9Y468 | Potency, µM (top dose mostly 57.1 µM), usual class: inhibitors | AlphaScreen L3MBTL1–H3K9me1 peptide binding | 230,000 compounds, 0.66% hits; note: nearly all actives have a fitted effect of over 60% in size
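L3MBTL1 50 nM + b-AHA-H3(1-15)K9me1 75 nM, 30 min RT; compound added, 30 min RT; streptavidin donor/Ni-chelate acceptor beads 10 ug/mL each final, 30 min RT dark; AlphaScreen read.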
Large screens that a line does not name were inactive. This is a sample that favours compounds with a hit; in the whole collection about 11% have one here. Unless noted, calls come from the whole dose curve; as a rule, active = well fitted inhibition curve with a large enough effect; inconclusive = small, poorly fitted or top-dose-only effect; inactive = no such curve, though single readings can be large or run the other way.

CC1CN(Cc2nc3c(c(=O)n(C)c(=O)n3C)n2CCN2CCOCC2)CC(C)O1 (stereo unspecified)	G9a block inconclusive
CC(=O)c1sc(NC(=O)c2c(F)cccc2F)nc1C	BAZ2B block inconclusive (no result: L3MBTL1 inh)
CCCCc1nc2ccccc2c(NC(=O)CNC(C)(C)C)c1CCC	G9a block 8.9µM, BAZ2B block 50µM, JMJD2A Tudor 10µM (no result: L3MBTL1 inh)
CCOc1ccc(-n2c(=O)c3sc4ccccc4c3n(Cc3ccc(F)cc3)c2=O)cc1	none (no result: PI5P4Ka inh, L3MBTL1 inh)
O=C(NC(=S)NCC1CCCO1)c1ccccc1Br (stereo unspecified)	none
Cc1cc(C)c2c(n1)SCC(=O)N2CC(=O)Nc1cccc(C)c1C	none (no result: PI5P4Ka inh, L3MBTL1 inh)
CCC(C)(C)NC(=O)C(c1ccccc1Cl)N(C(=O)CCC(=O)Nc1cc(C)on1)C(C)(C)C (stereo unspecified)	JMJD2A Tudor 56µM (no result: L3MBTL1 inh)
O=C1C[C@H](c2ccc3ccccc3c2)N1S(=O)(=O)c1ccccc1[N+](=O)[O-]	none (no result: PI5P4Ka inh, G9a block, BAZ2B block, L3MBTL1 inh)
O=C(N/N=C/c1c[nH]c2ccccc12)c1sc2ccccc2c1Cl	BAZ2B block inconclusive, JMJD2A Tudor inconclusive, L3MBTL1 inh inconclusive
C[C@@H]1O[C@@H](OC2C(O)C(OCCc3ccc(O)c(O)c3)OC(CO)C2OC(=O)/C=C/c2ccc(O)c(O)c2)[C@H](O)[C@H](O)[C@H]1O (stereo partly specified)	G9a block inconclusive, BAZ2B block 31.6µM, L3MBTL1 inh inconclusive (no result: PI5P4Ka inh, HP1b binding inh, JMJD2A Tudor)
COc1ccccc1COCC(O)CNCCc1ccc(C(F)(F)F)cc1 (stereo unspecified)	G9a block 4µM, BAZ2B block 25µM, JMJD2A Tudor 79µM (no result: L3MBTL1 inh)
Cc1ccc(NC(=O)Cc2c(C(=O)O)n(C)c3ccccc23)cc1F	JMJD2A Tudor 45µM (no result: L3MBTL1 inh)
COc1cccc(CN2CCNC(=O)C2CC(=O)NCC2CCOCC2)c1 (stereo unspecified)	G9a block 50.1µM (no result: L3MBTL1 inh)
Cc1ccc(S(=O)(=O)N2CCCc3cc(NC(=O)c4ccc(C(F)(F)F)cc4)ccc32)cc1	none (no result: PI5P4Ka inh, L3MBTL1 inh)
Cc1cc(NC(=O)CCC(=O)N(CC(=O)NCC2CCCO2)c2cccc(C)c2C)no1 (stereo unspecified)	none (no result: L3MBTL1 inh)
O=C(OCC#CCSc1nnc(-c2cccc3ccccc23)o1)c1sc2ccccc2c1Cl	none (no result: PI5P4Ka inh, G9a block, HP1b binding inh, BAZ2B block, L3MBTL1 inh)
N#CC(C#N)=NNc1ccc2cn[nH]c2c1	PI5P4Ka inh -64 (no result: G9a block, HP1b binding inh, BAZ2B block, JMJD2A Tudor, L3MBTL1 inh)
CCCCn1c(C)cc2c(c1=O)[C@H]1O[C@](CCCC)(Cc3c1ccc1ccccc31)O2	none (no result: PI5P4Ka inh, HP1b binding inh, JMJD2A Tudor, L3MBTL1 inh)
N=C1/C(=C\c2ccc(Br)o2)C(=O)N=C2SC(CC(=O)N3CCCCC3)=NN12	PI5P4Ka inh -66, G9a block 45µM, BAZ2B block inconclusive (no result: L3MBTL1 inh)
C=C1C(=O)O[C@H]2C[C@H]1[C@@H](OC(C)=O)C/C(C)=C/CC/C(C)=C\CC[C@]2(C)O	none (no result: G9a block, BAZ2B block, L3MBTL1 inh)
c1csc(-c2nn3c(C4COc5ccccc5O4)nnc3s2)c1 (stereo unspecified)	G9a block 5µM (no result: PI5P4Ka inh)
CC(C)NC(=O)N1CC[C@@]2(CCCN(C(=O)c3csnn3)C2)C1	none (no result: PI5P4Ka inh, HP1b binding inh, BAZ2B block, JMJD2A Tudor, L3MBTL1 inh)
Cc1oc(-c2ccccc2)nc1CNC(=O)Nc1ccccc1	none (no result: PI5P4Ka inh, L3MBTL1 inh)
CCOC(=O)C1=C(CSc2nc(-c3ccncc3)ccc2C#N)OC(N)=C(C#N)C1c1ccc(OC)cc1 (stereo unspecified)	G9a block 40µM, BAZ2B block inconclusive, JMJD2A Tudor inconclusive (no result: L3MBTL1 inh)
COc1ccc(N2CCN(C(=O)c3ccc(-c4nc(COc5ccccc5)c(C)o4)cc3)CC2)cc1	G9a block inconclusive (no result: PI5P4Ka inh, L3MBTL1 inh)
COc1ccccc1NC(C)=O	none (no result: BAZ2B block)
O=[N+]([O-])c1ccc(/C=C/C2=NN(c3ccccc3)C(c3ccco3)C2)o1 (stereo unspecified)	PI5P4Ka inh -62.3, G9a block 31.6µM, HP1b binding inh inconclusive, BAZ2B block 31.6µM, JMJD2A Tudor 3.16µM, L3MBTL1 inh inconclusive
COc1ccc(C(C#N)=Cc2ccc(NC(C)=O)cc2)cc1	none (no result: G9a block, BAZ2B block, L3MBTL1 inh)
O=C(/C=N/O)NCCCn1ccnc1	G9a block inconclusive, BAZ2B block 79µM
CCOc1ccc(/C=N/N(C)c2ccccc2)cc1OC	G9a block 50µM, HP1b binding inh inconclusive, BAZ2B block 32µM, JMJD2A Tudor 45µM (no result: L3MBTL1 inh)
